This is an account of results in PubChem BioAssay (Tox21).

Experiment [1] in a line: qHTS assay to identify small molecule agonists of the peroxisome proliferator-activated receptor delta (PPARd) signaling pathway - cell viability counter screen (AID 743211). Also: potency is read from the fitted curve at half-maximal effect; nearly all actives have a fitted effect of over 55% in size. The method in brief:
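Read-out: CellTiter-Glo luminescence, 30 min RT, measured in the same wells as the beta-lactamase reporter. Cells: GeneBLAzer PPAR delta UAS-bla HEK293H, 3000 cells/well, compound exposure 17 h at 37C.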
In general terms: qHTS replaces the single test concentration by a dilution series.

Experiment [2] is described as follows: qHTS assay to identify small molecule antagonists of the peroxisome proliferator-activated receptor delta (PPARd) signaling pathway - cell viability counter screen (AID 743213). Also: potency is read from the fitted curve at half-maximal effect; nearly all actives have a fitted effect of over 50% in size. The method in brief: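 PPARd-bla HEK293H cells were treated with compounds plus agonist L165041 (300 nM final) for 17 h at 37 C. Viability was then read in the same wells by CellTiter-Glo luminescence after 30 min at room temperature.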

The nature of experiment [3]: qHTS assay to identify small molecule agonists of the farnesoid-X-receptor (FXR) signaling pathway - cell viability counter screen (AID 743218). Also: potency is read from the fitted curve at half-maximal effect; nearly all actives have a fitted effect of over 45% in size. The essentials:
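Luminescence from CellTiter-Glo, read after 30 min at RT, reports viability of GeneBLAzer FXR-UAS-bla HEK 293T cells treated 16 h with compounds in the wells used for the beta-lactamase reporter.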

A short description of experiment [4]: qHTS assay to identify small molecule antagonists of the farnesoid-X-receptor (FXR) signaling pathway - cell viability counter screen (AID 743221; active = well fitted cell-killing curve with a large enough effect in the repeat runs, not every such curve was filed as active; also: nearly all actives have a fitted effect of over 50% in size; also: potency is read from the fitted curve at half-maximal effect). The method in brief: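 HEK 293T FXR-bla cells, 5 h pre-incubation; compound + CDCA 50 uM final, 16 h, 37 C; beta-lactamase FRET read first, then CellTiter-Glo luminescence, 30 min RT.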
Experiment [5] concerns the target Vitamin D3 receptor (Homo sapiens) (UniProt P11473). As to the kind of experiment: qHTS assay to identify small molecule antagonists of the vitamin D receptor (VDR) signaling pathway (AID 743223; active = well fitted inhibition curve with a large enough effect in the signal ratio in the repeat runs, not every such curve was filed as active; the % refers to the signal ratio; also: potency is read from the fitted curve at half-maximal effect). The essentials:
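Beta-lactamase reporter read-out: FRET substrate fluorescence after 2 h at room temperature, following 16 h exposure of VDR-bla cells to test compound plus 3 nM (final) 1alpha,25-dihydroxyvitamin D3 agonist at 37C.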

The nature of experiment [6]: qHTS assay to identify small molecule agonists of the vitamin D receptor (VDR) signaling pathway - cell viability counter screen (AID 743224). Also: nearly all actives have a fitted effect of over 50% in size. Also: potency is read from the fitted curve at half-maximal effect. The method in brief:
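Cytotoxicity counter screen: VDR-bla cells, 16 h compound exposure at 37C, 5% CO2; CellTiter-Glo luminescence, 30 min RT, same wells as bla read.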

Experiment [7] is described as follows: qHTS assay to identify small molecule antagonists of the vitamin D receptor (VDR) signaling pathway - cell viability counter screen (AID 743225). Also: nearly all actives have a fitted effect of over 50% in size. Also: potency is read from the fitted curve at half-maximal effect. The essentials: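 Viability counter screen run in the same wells as the beta-lactamase reporter assay: HEK 293T VDR-UAS-bla cells, 16 h compound exposure at 37C with 3 nM (final) 1-alpha,25-dihydroxyvitamin D3. CellTiter-Glo luminescence, 30 min, room temperature.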

A short description of experiment [8]: qHTS assay to identify small molecule antagonists of the retinoid-related orphan receptor gamma (ROR-gamma) signaling pathway - cell viability counter screen (AID 1159520). Also: nearly all actives have a fitted effect of over 50% in size. Also: potency is read from the fitted curve at half-maximal effect. The essentials:
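Tet-on ROR gamma CHO cells were given compounds for 2 hr, then doxycycline hyclate at 1 uM final, and incubated 16 hr at 37 C. Viability was measured as ATP content by CellTiter-Glo luminescence.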

The nature of experiment [9]: qHTS assay to identify small molecule agonists of the AP-1 signaling pathway - cell viability counter screen (AID 1159525; calls by dose curve; also: nearly all actives have a fitted effect of over 55% in size; also: potency is read from the fitted curve at half-maximal effect). The essentials: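 Same-well cytotoxicity counter screen of the Tox21 10K library in ME-180 cells. The readout is ATP-dependent luminescence after 5 h compound treatment. Data are normalised to DMSO and tetra n-octyl ammonium bromide controls.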

Experiment [10] can be described thus: qHTS assay to identify small molecule agonists of the RXR signaling pathway - cell viability counter screen (AID 1159529). Also: nearly all actives have a fitted effect of over 50% in size. Also: potency is read from the fitted curve at half-maximal effect. The essentials: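 Luminescence from CellTiter-Glo (30 min, RT) measured viability in the same wells as the beta-lactamase reporter readout. Cells: GeneBLAzer RXR-alpha HEK 293T, 2% charcoal-stripped FBS. Compound exposure 16 hr, 37 C.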

Experiment [11] can be described thus: qHTS assay to identify small molecule antagonists of the retinoid acid receptor (RAR) signaling pathway - cell viability counter screen (AID 1159551). Also: nearly all actives have a fitted effect of over 35% in size. Also: potency is read from the fitted curve at half-maximal effect. The essentials:
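C3RL4 RARE-luciferase line; cpds + retinol 1 uM final, 6 h, 37 C/5% CO2; CellTiter-Glo ATP luminescence, 30 min RT.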

The nature of experiment [12]: qHTS assay to identify small molecule antagonists of the retinoic acid receptor (RAR) signaling pathway (AID 1159552; also: nearly all actives have a fitted effect of over 50% in size; also: potency is read from the fitted curve at half-maximal effect). The essentials:
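Luminescence from a RARE luciferase reporter in C3RL4 cells served as read-out. Cells received compounds together with 1 uM final retinol and incubated 6 hr at 37 C before detection reagent was added for 30 min at room temperature.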

Experiment [13] in a line: qHTS assay to identify small molecule agonists of the AP-1 signaling pathway (AID 1159526; calls by dose curve; also: potency is read from the fitted curve at half-maximal effect).
For experiment [14], the target named is Retinoic acid receptor RXR-alpha (Homo sapiens) (UniProt P19793). Briefly: qHTS assay to identify small molecule agonists of the RXR signaling pathway (AID 1159527; calls by dose curve; also: nearly all actives have a fitted effect of over 35% in size). The essentials: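 Agonist mode; 9-cis retinoic acid positive control. HEK 293T UAS-bla reporter cells, 2% charcoal-stripped FBS, 16 hr compound exposure at 37 C/5% CO2. LiveBLAzer B/G FRET substrate 2 hr RT; ex 405, em 460/530 nm.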
Retinoic acid receptor RXR-alpha (Homo sapiens), sequence (P19793 whole entry, looked up): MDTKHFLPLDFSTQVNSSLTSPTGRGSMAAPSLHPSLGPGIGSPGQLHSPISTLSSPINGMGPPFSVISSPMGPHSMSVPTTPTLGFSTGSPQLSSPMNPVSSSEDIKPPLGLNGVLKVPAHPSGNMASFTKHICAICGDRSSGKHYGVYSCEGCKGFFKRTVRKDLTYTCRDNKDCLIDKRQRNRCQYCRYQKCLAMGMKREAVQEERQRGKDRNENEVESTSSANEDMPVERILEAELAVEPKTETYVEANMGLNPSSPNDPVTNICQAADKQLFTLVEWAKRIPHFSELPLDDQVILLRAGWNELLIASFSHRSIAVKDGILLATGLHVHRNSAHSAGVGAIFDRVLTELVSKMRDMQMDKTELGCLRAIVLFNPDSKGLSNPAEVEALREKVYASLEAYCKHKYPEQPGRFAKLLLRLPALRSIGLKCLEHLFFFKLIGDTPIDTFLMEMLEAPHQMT

Experiment [15] addresses Peroxisome proliferator-activated receptor delta (Homo sapiens) (UniProt Q03181). Briefly: qHTS assay to identify small molecule agonists of the peroxisome proliferator-activated receptor delta (PPARd) signaling pathway (AID 743212; calls by dose curve). The method in brief:
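Tox21 library screened in GeneBLAzer PPARd UAS-bla HEK293H cells. After compound treatment at 37 C, a FRET-based beta-lactamase substrate was applied for 2 h and fluorescence recorded.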

For experiment [16] the target is unchanged. Briefly: qHTS assay to identify small molecule antagonists of the peroxisome proliferator-activated receptor delta (PPARd) signaling pathway (AID 743215; active = well fitted inhibition curve with a large enough effect in the signal ratio in the repeat runs, not every such curve was filed as active; the % refers to the signal ratio;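 also: cells stimulated with agonist L165041 at 300 nM final during compound exposure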; also: potency is read from the fitted curve at half-maximal effect). The method in brief:
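HEK293H GeneBLAzer PPARd UAS-bla reporter cells; cpd + L165041 300 nM final, 17 h 37 C; LiveBLAzer B/G FRET substrate 2 h RT; fluorescence intensity read-out. Antagonist mode.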

The target in experiment [17] is Vitamin D3 receptor (Homo sapiens) (UniProt P11473). Briefly: qHTS assay to identify small molecule agonists of the vitamin D receptor (VDR) signaling pathway (AID 743222; calls by dose curve). The method in brief: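 Beta-lactamase reporter readout (LiveBLAzer B/G FRET, 2 h RT) in VDR-bla cells after 16 h compound treatment at 37C, 5% CO2; cells pre-incubated 4 h before pin transfer of DMSO solutions.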
Vitamin D3 receptor (Homo sapiens), sequence (P11473 whole entry, looked up): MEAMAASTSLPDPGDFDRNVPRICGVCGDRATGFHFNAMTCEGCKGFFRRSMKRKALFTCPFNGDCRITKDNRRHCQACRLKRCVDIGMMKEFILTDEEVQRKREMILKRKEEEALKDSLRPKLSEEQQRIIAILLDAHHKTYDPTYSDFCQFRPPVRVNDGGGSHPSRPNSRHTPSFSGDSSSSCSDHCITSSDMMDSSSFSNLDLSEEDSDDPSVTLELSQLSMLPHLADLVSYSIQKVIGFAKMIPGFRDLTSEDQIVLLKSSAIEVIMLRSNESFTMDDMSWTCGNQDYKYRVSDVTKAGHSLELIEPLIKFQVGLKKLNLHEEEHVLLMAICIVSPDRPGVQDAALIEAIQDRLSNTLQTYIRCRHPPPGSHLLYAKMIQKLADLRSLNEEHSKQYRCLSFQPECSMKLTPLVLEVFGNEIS

Experiment [18] has as its target Bile acid receptor (Homo sapiens) (UniProt Q96RI1). As to the kind of experiment: qHTS assay to identify small molecule agonists of the farnesoid-X-receptor (FXR) signaling pathway (AID 743220; active = well fitted activation curve with a large enough effect in the signal ratio in the repeat runs, not every such curve was filed as active; the % refers to the signal ratio). The method in brief:
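FXR-UAS-bla HEK 293T cells carrying a UAS-driven beta-lactamase reporter were plated for 5 h at 37C/5% CO2, then exposed to DMSO-dissolved Tox21 10K compounds for 16 h at 37C. A LiveBLAzer B/G FRET substrate was loaded for 2 h at room temperature before fluorescence reading.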

Experiment [19] has the same target. Briefly: qHTS assay to identify small molecule antagonists of the farnesoid-X-receptor (FXR) signaling pathway (AID 743217; active = well fitted inhibition curve with a large enough effect in the signal ratio in the repeat runs, not every such curve was filed as active; the % refers to the signal ratio). The essentials: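 Read-out: beta-lactamase FRET fluorescence (LiveBLAzer B/G substrate, 2 h, room temperature) in GeneBLAzer FXR-UAS-bla HEK 293T cells. Compounds were co-dosed with 50 uM chenodeoxycholic acid (final) and incubated 16 h at 37 °C.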

Experiment [20] has as its target Nuclear receptor ROR-gamma (Homo sapiens) (UniProt P51449). As to the kind of experiment: qHTS assay to identify small molecule antagonists of the retinoid-related orphan receptor gamma (ROR-gamma) signaling pathway (AID 1159521). The essentials: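 Luminescence readout (ONE-Glo, 30 min RT) after 16 h doxycycline induction; loss of signal scored as antagonism. CHO cells with TET-inducible RORγ and RORE-LUC reporter; compounds added 2 h before 1 uM final doxycycline.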

Inconclusive results are not listed. Unmarked numbers belong to inactive results. The source made the active and inactive calls. Unless noted, calls follow the shape of the dose curve; as a rule, active = well fitted curve in the direction sought with a large enough effect in the repeat runs; inconclusive = weak or mixed curves; inactive = no such curve, though single readings can be large; an effect the other way counts as inactive or inconclusive.

Peroxisome proliferator-activated receptor delta (Homo sapiens), sequence (Q03181 whole entry, looked up): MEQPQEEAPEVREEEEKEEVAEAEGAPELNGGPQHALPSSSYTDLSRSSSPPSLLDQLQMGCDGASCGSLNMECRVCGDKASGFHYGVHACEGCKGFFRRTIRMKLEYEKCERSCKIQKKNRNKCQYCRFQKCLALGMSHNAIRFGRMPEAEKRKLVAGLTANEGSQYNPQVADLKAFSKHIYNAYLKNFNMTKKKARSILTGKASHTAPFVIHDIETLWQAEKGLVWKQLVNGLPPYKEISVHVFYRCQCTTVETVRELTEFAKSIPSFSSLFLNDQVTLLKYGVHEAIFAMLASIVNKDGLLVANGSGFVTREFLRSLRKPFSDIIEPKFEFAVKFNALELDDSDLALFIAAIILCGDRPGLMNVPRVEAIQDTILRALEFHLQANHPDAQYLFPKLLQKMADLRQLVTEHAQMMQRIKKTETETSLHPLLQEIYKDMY
Bile acid receptor (Homo sapiens), sequence (Q96RI1 whole entry, looked up): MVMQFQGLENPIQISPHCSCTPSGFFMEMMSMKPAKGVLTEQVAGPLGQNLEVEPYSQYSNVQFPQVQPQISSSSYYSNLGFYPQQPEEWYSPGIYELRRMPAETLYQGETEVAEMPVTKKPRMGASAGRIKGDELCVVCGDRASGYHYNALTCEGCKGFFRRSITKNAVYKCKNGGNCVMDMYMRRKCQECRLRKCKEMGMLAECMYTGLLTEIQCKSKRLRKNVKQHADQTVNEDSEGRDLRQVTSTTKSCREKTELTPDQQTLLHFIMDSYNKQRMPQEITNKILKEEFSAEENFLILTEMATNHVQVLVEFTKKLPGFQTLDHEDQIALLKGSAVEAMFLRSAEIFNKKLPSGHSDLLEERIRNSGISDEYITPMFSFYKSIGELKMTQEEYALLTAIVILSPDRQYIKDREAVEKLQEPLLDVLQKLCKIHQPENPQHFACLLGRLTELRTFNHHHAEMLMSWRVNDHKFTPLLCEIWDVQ

For the molecule `Cc1cc(F)ccc1-c1cc(N2CC[C@@H](O)[C@H]2CO)ncc1N(C)C(=O)C(C)(C)c1cc(C(F)(F)F)cc(C(F)(F)F)c1`, the Potency in experiment [1] is 13.6 µM (active); in experiment [2], 13.6 µM (active); in [3], 13.6 µM (active); in [4], 15.3 µM (active); in experiment [5], 21.5 µM (active); in [6] it was 10.8 µM (active). The Potency in experiment [7] was 13.6 µM (active); in [8], 53.6 µM (active); in experiment [9] it was 17.1 µM (active); in experiment [10] it was 17.1 µM (active); in experiment [12], 42.6 µM (active). For the same molecule, the Potency result in experiment [11] was “inactive”.

In the case of `CC/C(=C(/c1ccc(O)cc1)c1ccc(OCCN(C)C)cc1)c1ccccc1`, the Potency in experiment [8] was 40.3 µM (active); in experiment [9] it was 36.2 µM (active); in experiment [10], 14.4 µM (active); in experiment [11], 35.9 µM (active); in experiment [12], 18 µM (active).

On to `Cc1ccc2nc(-c3ccc(N)cc3)sc2c1S(=O)(=O)O`, for which the Potency result in experiment [4], in experiment [6], in [7], in [8], in [9] and in [11] was “inactive” in each case. In [12], the Potency result was “inactive”. Moreover, in [13], the Potency was 21.5 µM (active).

Turning to `Cc1ccc(C=O)cc1`, the Potency entry in experiment [8], in [9], in [14], in experiment [10] and in experiment [11] was “inactive” each time.

For `CCN(CC)c1ccc(C=O)c(O)c1`, the Potency result in [8], in experiment [9], in experiment [13], in experiment [14], in experiment [11] and in experiment [12] was “inactive” in each case.

Regarding `C=CC(=O)OCC(Br)CBr` (stereo not given), the Potency entry in experiment [8], in experiment [9], in experiment [13], in experiment [14], in experiment [11] and in experiment [12] was “inactive” in each case.

Turning to `C1CCSC1`, the Potency result in experiment [8], in [9], in [13], in experiment [14], in [11] and in experiment [12] was “inactive” in each case.

For the molecule `C=CCc1cc(S(=O)(=O)c2ccc(O)c(CC=C)c2)ccc1O`, the values for the Potency in experiment [1] and in [12] were 43.6 µM (active) and 54.5 µM (active), respectively. For the same molecule, the Potency entry in experiment [4], in [5], in experiment [7], in [8], in experiment [9] and in experiment [10] was “inactive” each time. Moreover, the Potency result in [11] is “inactive”.

Turning to `Cc1ccc(Cl)c(N)c1Cl`, the outcome in experiment [15] was inactive. Further, the Potency result in experiment [4], in experiment [7], in experiment [8], in experiment [9] and in [11] was “inactive” throughout. Besides, the Potency in [6] was 38.9 µM (active); in experiment [10], 49 µM (active).

As to `CCCCCCCCOC(=O)c1cc(O)c(O)c(O)c1`, the Potency is 43.6 µM (active) in experiment [1]; 43.6 µM (active) in experiment [2]; 49 µM (active) in experiment [16]; 54.9 µM (active) in experiment [5]; 24.5 µM (active) in [6]; 27.5 µM (active) in [7]. Moreover, the Potency in [8] is 2.43 µM (active); in experiment [9], 54.9 µM (active). For the same molecule, the call in [15] and in [17] was inactive. Besides, the Potency entry in [11] and in [12] was “inactive” each time.

Turning to `CC1(C)[C@H]2CC[C@]1(C)C(=O)C2`, the Potency result in [8], in experiment [9], in experiment [10], in [11] and in experiment [12] was “inactive” each time. Also, the Potency in experiment [13] was 19.5 µM (active).

On to `CCOc1ccc([N+](=O)[O-])cc1`, for which the Potency in experiment [1] is 49.7 µM (active); in experiment [2], 44.3 µM (active); in [6], 49.7 µM (active); in experiment [7], 22.2 µM (active); in experiment [9] it was 49.7 µM (active); in [10] it was 49.7 µM (active). Moreover, in experiment [12], the Potency entry was “inactive”.

Turning to `CN(C/C=C/c1ccccc1)Cc1cccc2ccccc12`, the molecule was called inactive in experiment [15] and in experiment [18]. In addition, the Potency result in experiment [16], in experiment [4] and in [8] was “inactive” in each case. Besides, the Potency in [6] was 26.6 µM (active); in experiment [10], 13.4 µM (active); in experiment [11] it was 26.6 µM (active).

As for `COc1cccc(-c2ccc(/C=C\CN3CCCCCC3)cc2Cl)c1`, the Potency is 48.7 µM (active) in [1] and 43.4 µM (active) in experiment [10]. Besides, the Potency result in [16] and in experiment [19] was “inactive” throughout. Moreover, the molecule was classed as inactive in [18] and in experiment [17].

As to `c1ccc(-c2ccc(C(c3ccccc3)n3ccnc3)cc2)cc1` (stereo not given), the figures for the Potency in experiment [1], in experiment [16] and in experiment [20] were 29.8 µM (active), 26.6 µM (active) and 15 µM (active), respectively. For the same molecule, the outcome in experiment [15] and in experiment [17] was inactive. The Potency entry in [5], in [7], in experiment [9], in experiment [10], in [11] and in experiment [12] was “inactive” throughout.
